This is a sample that favours compounds with a hit; in the whole collection about 7.9% have one here.
HT1080-NT tox – kills 2HG-producing HT-1080-NT fibrosarcoma cells; HT-1080-NT fibrosarcoma viability, CellTiter-Glo ATP luminescence, 48 h; actives 1.6% (n = 360,000); AID 686970; Potency, µM (series often up to 46.1 µM), for the others: at the highest dose activity, negative = less viability, actives largely listed as cytotoxic;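 further: NT is the 2HG producing partner of a matched IDH1 knockdown line; 0% = DMSO-treated cells and -100% = media-only wells without cells; nearly all actives have a fitted effect of over 55% in size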
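Toxicity toward the 2HG-producing NT line was scored as %Activity, normalised to DMSO and no-cell wells, from CellTiter-Glo luminescence after 48 hours' treatment.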
KB-V1 MDR tox – kills drug-selected multidrug resistant KB-V1 cells. actives 3.4% (n = 400,000). AID 1347076. KB-V1 MDR cells viability, CellTiter-Glo, 72 h. Potency, µM (doses to about 46.1 µM), actives largely listed as cytotoxic; further: on the % scale 0 is the no-effect control and ±100 the full control effect; nearly all actives have a fitted effect of over 60% in size
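KB-V1, DMEM (no phenol red) + 10% FBS; cpd pin-transferred, titration series; 72 h, 37 degrees C; CellTiter-Glo, luminescence. Data normalized, curve-fit.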
KB-3-1 cytotox – kills parental KB-3-1 adenocarcinoma cells. KB-3-1 viability, CellTiter-Glo ATP luminescence, 72 h. Potency, µM (top dose mostly 46.1 µM), most hits filed as cytotoxic. actives 1.4% (n = 400,000). AID 1347075; further: on the % scale 0 is the no-effect control and ±100 the full control effect; nearly all actives have a fitted effect of over 60% in size
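KB-3-1 cells, DMEM (no phenol red) + 10% FBS; compound by pin transfer, 72 h, 37 °C. Readout: CellTiter-Glo luminescence after 10 min. Data normalized, curve-fitted.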
SW480 rerep – inducers of DNA re-replication in SW480 colon cancer cells | SW480 DNA re-replication, Hoechst DNA content imaging, 48 h | Potency, µM (series often up to 46.1 µM), for inactives: at the top dose re-replication activation, most hits filed as activators | actives 1.8% (n = 340,000) | AID 624297; further: % of control where 0% means no effect; nearly all actives have a fitted effect of over 55% in size
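Readout is total intensity of Hoechst-stained nuclei, excited at 405 nm and collected at 500-530 nm. Compound treatment lasted 48 hr at 37 C in 5% CO2 before staining.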
MCF10A rerep – DNA re-replication induction in MCF 10a cells | MCF 10A DNA re-replication, Hoechst nuclear intensity, 48 h | Potency, µM (highest dose often 46.1 µM), without a hit: top-dose activity, positive = re-replication, most hits filed as activators | actives 2.9% (n = 350,000) | AID 624296; further: % of control where 0% means no effect; nearly all actives have a fitted effect of over 50% in size
HT1080 IDH1KD tx – kills HT-1080 cells with IDH1 knockdown; actives 2% (n = 360,000); Potency, µM (highest dose often 46.1 µM), for inactives: at the top dose activity, negative = toxicity, hits mostly cytotoxic; AID 686971; HT-1080 IDH1 knockdown viability, ATP luminescence, 48 h;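 further: 0% = DMSO wells and -100% = cell-free medium wells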
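After a 2 h attachment period, IDH1KD HT-1080 cells took pin-transferred compound for 48 h at 37 °C; ATP-based luminescence after 10 min room-temperature reagent incubation reported viability.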
Numbers without * were called inactive; i = inactive; ? = inconclusive; . = not tested or not shown; ! = not confirmed by another sample; [ ] = remark or other dose. The call rests on the fitted dose curve; in most records, active means well fitted curve in the direction sought with a large enough effect; inconclusive means small, poorly fitted or top-dose-only effect, or another doubt; inactive means no such curve, though single readings can be large; an effect the other way counts as inactive or inconclusive. Potency means the concentration at half of the fitted maximal effect.

SMILES | HT1080-NT tox | KB-V1 MDR tox | KB-3-1 cytotox | SW480 rerep | MCF10A rerep | HT1080 IDH1KD tx
CCn1c(O)c(N=NC(=O)CNC(=O)c2ccco2)c2ccccc21 | -29% | i | ? | -7% | 2% | -14%
O=C(Nc1ccccc1)c1ccc(-c2ccc(Br)cc2)o1 | 11% | i | i | ? | 21µM* | 1%
O=C(CCN1C(=O)/C(=C/c2ccccc2F)SC1=S)NCCCn1ccnc1 | 1% | i | i | -6% | 21µM* | 0%
Cc1ccc(C(=O)N/C(=C/c2ccc(-c3cccc([N+](=O)[O-])c3)o2)C(=O)NC(C)C)cc1 | 0% | 3.7µM* | i | 0% | 20% | -10%
O=C(Nc1ccc(Cl)c([N+](=O)[O-])c1)c1ccc2c(c1)OCCO2 | -4% | 13µM* | i | 12% | 10% | -24%
COc1ccc(-c2cn(-c3ccc(C)c(C)c3)c(=S)[nH]2)cc1OC | -4% | i | i | 0% | 9% | -1%
COc1ccc(-c2c[n+](CC(=O)OC3CC(C)CCC3C(C)C)c3n2CCC3)cc1 (centres undefined) | 18µM* | i | i | -32% | 0.82µM* | 21µM*
O=C(Cn1ncc2c1-c1ccccc1OC2)N1CCc2ccccc21 | -3% | i | i | -12% | 7% | -4%
Nc1nc(CSC(=S)N2CCCCC2)nc(Nc2ccccc2)n1 | -4% | ? | i | -4% | -20% | -1%
Cc1ccc(-n2cc(CN3CCN(c4ccccn4)CC3)c(-c3ccc(F)cc3)n2)cc1 | 10% | ? | ? | ? | 18µM* | ?
O=C(Nc1ccc(-c2nc3ccccc3o2)cc1)c1ccc(N2C(=O)C3C4C=CC(C4)C3C2=O)cc1 (centres undefined) | 3% | 4.1µM* | i | 11% | ? | 0%
COc1cc(NC(=O)C(NC(=O)C2CCC(C)CC2)C(C)C)cc(OC)c1OC (centres undefined) | . | i | i | . | . | .
COc1ccc2[nH]c3c(c2c1)CCN1C(=O)C(CC(=O)NCCN2CCOCC2)C[C@H](C(=O)N2CCOCC2)[C@@]31C (some centres undefined) | -2% | i | i | -21% | -7% | 4%
CC(C)CN1CC(Br)C(=O)NC1=O (centres undefined) | 13% | ? | i | 0% | 3% | 8%
C[C@]12CC[C@@H]3c4ccc(O)cc4CC[C@H]3[C@@H]1C[C@H](O)C2O (some centres undefined) | . | . | . | -1% | 3% | .
CCc1ccc(NC(=O)CSc2nnc(-c3ccccn3)n2C)cc1 | 2% | i | i | -14% | 22% | -2%
Cc1ccc(OCCNS(=O)(=O)c2ccc(N3CCCC3=O)cc2)cc1C | ? | 16µM* | ? | ? | 20% | -2%
Cc1cc(NC(=O)CCCC(=O)N(c2ccccc2)C(C(=O)NC2CCCCC2)c2cccs2)no1 (centres undefined) | 1% | 2.1µM* | i | 2% | -1% | 2%
COc1ccccc1CNC(=O)C1CCN(S(=O)(=O)c2ccc3c(c2)OCCCO3)CC1 | 1% | 18µM* | i | 21% | 0% | 5%
O=C(NCCc1ccc(Cl)cc1)Nc1ccc(F)cc1 | 3% | i | i | -2% | -3% | -4%
Cc1cc2c(cc1C)CSC(c1ccccc1OC(=O)C(C)(C)C)SC2 | -17% | i | i | 7% | 12µM* | -21%
N=c1c2c(ncn1Cc1ccco1)Oc1ccc3ccccc3c1C2c1ccccc1 (centres undefined) | 16µM* | 7.3µM* | ? | ? | 16µM* | 23µM*
CN(C)CCNC(=O)c1cccc2nc3cccc(F)c3nc12 | ? | ? | 4.1µM* | 22% | ? | 7.3µM*
Cc1ccc(C(=O)NCCNC(=O)Cc2ccccc2)cn1 | 13% | i | i | ? | 1% | 3%
COc1ccc(/C=C/C(=O)c2oc3ccc(F)cc3c2C)cc1 | 0% | i | i | -4% | 9% | -1%
SMILES | HT1080-NT tox | KB-V1 MDR tox | KB-3-1 cytotox | SW480 rerep | MCF10A rerep | HT1080 IDH1KD tx
COc1ccc(Cl)cc1NC(=O)NC(C)c1ccncc1 (centres undefined) | -27% | 18µM* | i | 0% | ? | 4%
CCn1nnc(-c2ccccc2NC(=O)c2cc(OC)c(OC)c(OC)c2)n1 | -13% | i | i | 15µM* | ? | 6%
CC(C)/C=C/CN1CCN(CCCc2ccccc2)C(CCO)C1 (centres undefined) | -17% | i | i | -55% | -1% | 1%
CC(=O)c1cccc(NC(=O)Nc2nnc(N3CCCC3)s2)c1 | . | ? | i | . | . | .
CCOc1ccc(NS(=O)(=O)c2ccc(NS(=O)(=O)c3ccc(SC)cc3)cc2)cc1 | -30% | 23µM* | i | 0% | ? | -26%
Cc1nn(-c2ccccn2)c2c1C(c1ccsc1)C1=C(CCCC1=O)N2 (centres undefined) | 13% | 3.7µM* | ? | ? | 28% | 1%
CCN(CC)S(=O)(=O)c1ccc(C(=O)NCCc2cc3c(OC)ccc(OC)c3[nH]c2=O)cc1 | 10% | 7.3µM* | i | 0% | ? | 9%
Cc1[nH]c2ccccc2c1/C=C/C(=O)c1ccccc1 | -28% | ? | ? | 18µM* | 21µM* | ?
COc1cccc(/C=N\NC(=O)c2ccc(Cn3cc(Br)c([N+](=O)[O-])n3)o2)c1O | ? | ? | ? | 0.73µM* | ? | ?
CCOc1ccccc1NC(=O)Cn1c(=O)n(-c2ccc(F)cc2)c(=O)c2sc3ccccc3c21 | . | i | ? | . | . | .
O=C(NNc1ncc(C(F)(F)F)cc1Cl)c1c(Cl)cccc1Cl | ? | 2.9µM* | 5.8µM* | ? | 6.5µM* | 7.3µM*
CC1=CC(C)(C)N(C(=O)CSc2nnc(N)s2)c2cc(C)c(C)cc21 | -4% | 12µM* | i | -4% | ? | -3%
CC1CN(S(=O)(=O)c2cccc(C(=O)NCc3ccco3)c2)CC(C)O1 (centres undefined) | -4% | i | i | -21% | 5% | 4%
CCOc1ccc2oc(C(=O)N3CCN(Cc4ccccc4)CC3)c(C)c2c1 | -10% | i | i | 5% | 21µM* | -13%
O=C(CCN1C(=O)[C@@H]2Cc3ccccc3CN2C1=O)NCc1ccc(Cl)cc1 | 0% | ? | ? | -7% | 8% | 5%
O=C(COc1ccccc1)Nc1ccc(S(=O)(=O)N2CCCCCC2)cc1 | 0% | 16µM* | i | 3% | 13% | -17%
CCOC(=O)N1CCC(NC(=O)C2CCCN(Cc3nc(-c4cccc(C)c4)oc3C)C2)CC1 (centres undefined) | ? | ? | i | 0% | ? | ?
C=CS(=O)(=O)N(Cc1ccccc1Br)[C@H](CO)CC(C)C | -12% | ? | 23µM*! | ? | 15% | -20%
